# Tests used:
# Test in all cases: PBM binding z-score (relative to random genomic background probes); higher = stronger binding; sequences stand for … in GC…GCGATTGACAGCGTAGAATGAAGG
# [1] = system: PPARg:RXRa DBDmut IVT, anti-RXR (DBD mutation: RXRa K156A/R161A, NR concentration 270 nM, RXRa partner concentration 90 nM)
# How it was run: (§1)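 Random background probes are the reference for binding z-scores. These scores derive from regression-normalized fluorescence on custom Agilent 4×180K protein-binding microarrays incubated 1 h with ligand-free nuclear receptor dimers. Binding was detected with antibodies against each partner (one per run).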
# [2] = system: PPARg:RXRa IVT, anti-PPARg (NR concentration 270 nM, RXRa partner concentration 90 nM)
# How it was run: as §1
# [3] = system: PPARg DBDmut:RXRa IVT, anti-PPARg (DBD mutation: PPARg1 K132A/R137A, NR concentration 270 nM, RXRa partner concentration 90 nM)
# How it was run: as §1
# [4] = system: PPARg DBDmut IVT, anti-PPARg (DBD mutation: PPARg1 K132A/R137A, NR concentration 270 nM)
# How it was run: as §1
# [5] = system: PPARg homodimer (NR concentration 180 nM)
# How it was run: as §1
# [6] = system: PXR:RXRa (NR concentration 270 nM, RXRa partner concentration 90 nM)
# How it was run: as §1
# [7] = system: PXR homodimer (NR concentration 270 nM)
# How it was run: as §1
# [8] = system: RARa:RXR (NR concentration 270 nM, RXRa partner concentration 90 nM)
# How it was run: as §1
# [9] = system: RARa homodimer (NR concentration 270 nM)
# How it was run: as §1
# [10] = system: RARb:RXRa (NR concentration 270 nM, RXRa partner concentration 90 nM)
# How it was run: as §1
Sequence,PBM binding z-score [1],PBM binding z-score [2],PBM binding z-score [3],PBM binding z-score [4],PBM binding z-score [5],PBM binding z-score [6],PBM binding z-score [7],PBM binding z-score [8],PBM binding z-score [9],PBM binding z-score [10]
TCTATTAGTTGAAGGGCAACGGACGAGTCCGTTT,2.22,0.812,0.14,0.912,0.894,0.785,1.18,0.778,0.625,1.76
ACTATTAGTTGACTTGGGGCAACCGATACGACGC,0.684,0.607,1.18,1.45,0.367,0.156,0.385,0.245,0.466,0.789
CGTCCAAGGTCAGCCGGTCAGTGAAAGCGACGTG,2.51,2.75,-0.217,-1.45,2.55,2.9,0.408,3.71,0.671,5
AATACAGGGTCATCGTAGGGCAGAGTACGCACAG,3.16,4.29,1.4,0.756,3.57,5.4,0.861,5.26,0.97,4.7
TCTTGTAGATCAGAAGGTTAAGAAAGCTGGCCAA,1.98,0.611,0.0732,-0.22,0.201,0.61,0.0531,0.924,0.498,1.07
GGAACGATGGCATTCGAGTTGATAGCATGGCGAT,-0.377,-0.247,-0.636,-0.427,-0.633,-0.0726,-0.789,-0.647,-0.81,-0.501
CAAACTAGGTCACGAAAGTTCAAAGTCGAATGAC,8.72,9.1,2.45,4.02,4.73,7.11,8.3,6.02,2.95,5.27
TATACAGGGTCAAAGGCTAGAGTACGAATGTCGA,2.33,4.88,1.73,2.03,3.15,4.01,1.01,5.02,1.11,4.53
TCTTGTAGATCAAAAGGAGGTTAAGAAAGATCGA,1.99,1.45,0.192,0.409,0.066,0.871,0.0133,1.12,0.597,0.428
AGAATGAGGTTATTAAGATCAGGGGATTGCGGTC,2.94,2.52,0.849,0.535,0.326,1.14,0.713,1.15,0.826,1.34
ATATGTTGGTTATCGGGTCATTCAGTTTGCGCAT,2.6,3.36,1.53,2.49,2.81,3.49,7.6,3.19,2.08,2.05
CCTACTAGGCCATCAGGTCATTGATATCAACGTT,6.04,5.32,0.857,0.291,1.87,2.04,1.66,2.59,1.47,2.45
TCATATAGGTAAGTGCTAGGTGAAAGTCCGATCT,3.42,2.48,0.55,0.697,0.802,0.193,0.147,0.223,1.04,0.4
CCTCGGAGGACAGTAGGTCAGAGCTGTCCGCTTT,2.48,3.2,-0.95,-1.78,0.409,0.0704,-0.598,0.582,0.337,1.97
ACAGACAGGTCAGTGAAGGTAACTCAGCTGGACG,0.901,1.22,-0.0695,-0.218,0.397,1.57,-0.149,1.78,0.123,3.51
TCATAGAGGTAAACAGGTGAAAGTCCGTAAGTTA,2.54,2.16,0.176,0.0732,0.143,0.625,-0.208,1.11,0.579,0.861
CGTCCAAGGTCAAAGGACAGTGAAGAGATGACGG,2.81,3.71,1.49,0.353,2.89,3.74,0.957,4.39,0.706,5.21
TGAATGAGGTTATAAGCTCAGGGAACGTTGCAAA,1.28,1.28,0.166,0.543,-0.0591,0.55,-0.553,1.26,-1.17,1.04

Sequence,PBM binding z-score [1],PBM binding z-score [2],PBM binding z-score [3],PBM binding z-score [4],PBM binding z-score [5],PBM binding z-score [6],PBM binding z-score [7],PBM binding z-score [8],PBM binding z-score [9],PBM binding z-score [10]
CCGACTGGGGCATAAGGATACCATAAGCCAGCCC,2.56,1.93,-0.873,-1.29,-0.477,-0.797,-0.877,-0.463,0.0261,0.0537
CCTACTAGGCCATTCAGAGGTCATTGATCATATG,5.98,5.01,1.66,0.481,2.94,4.79,3.44,4.84,1.44,3.45
TCATAGAGGTAAAAGGTGAAAGTCGGTGTGGTAA,2.72,3.24,0.0344,-0.0644,0.851,2.07,-0.248,3.86,0.918,2.07
ATATGTAGGTTATCGGGTCTTTCAGTTTGCGCAT,7.73,6.72,2.3,2.32,2.02,1.2,1.43,1.07,1.78,1.3
CAAACTAGGTCACGATAGGTCAAAGTCGAATGAC,8.73,9.21,3.89,2.14,4.63,5.42,0.73,5.95,1.74,4.88
CCGACTGCGGCATAAGGTTACCATAAGCCAGCCC,-0.303,-0.677,-0.568,-0.753,0.108,0.121,-0.316,0.892,0.0382,0.791
CAAACTAGGTCACAGGAAGGTCAAAGTCCGCATG,8.64,8.8,3.59,2.12,6.59,5.73,1.51,7.15,2.2,4.93
TCGCGTAGGTTAGGGGCATTCAGAATGGCGTCGA,0.918,-0.148,-0.436,-0.621,-0.168,0.489,0.0303,0.615,-0.246,1.18
TCTGCTAGGTCAGTTGGTCAGCCAACGAGCTGCC,2.34,2.92,2.07,0.334,0.252,0.152,-0.764,0.399,-1.63,3.3
ACTAGTTGATCAGCTGAGGTCACACACAATTCGG,0.672,2.14,0.806,1.68,2.57,4.97,2.19,4.95,0.417,3.22
GCTGCTAGGTCAACTTATGGTCAGCTAAAGCTCG,4.77,4.25,-0.352,-0.235,2.49,2.17,-0.587,3.6,0.316,4.4
GCACCAAGGTGAATAGGTCGTTGATGAGTAGGCG,2.07,2.2,-0.106,-0.894,1.01,0.721,-0.261,1.6,-0.487,1.93
TTACCAAGATGAAGGTCGTTGATCCCTCTGTAGA,0.471,0.0475,0.286,0.663,0.704,1.15,-0.0787,1.18,0.48,0.617
CTCGTAAGGTCGTGCTCAGGTGAGTATACCAAAC,0.319,1.17,0.192,0.162,1.03,2.23,-0.00148,3.61,-0.224,2.83
TCTGCTAGGTCAATGATGGTCAGCTAATCTGCTA,3.8,3.49,0.246,-0.13,0.244,1.02,-0.71,1.46,-0.32,3.72
ATCGAAAGGTGGAAGGTGAGTATACCCACCCGAA,-0.723,0.561,0.498,0.266,0.464,0.15,-0.16,0.474,-0.403,0.83
CCAGACAGGTGAGAAGGTAACTGAGCCTCGATTA,0.955,0.477,-0.278,-0.535,0.591,-0.214,0.124,0.14,0.118,0.396
